Laboratory results: the supplement of paper PMC12350171
Counter-ions that a name gives are not always drawn. A number with no mark means an inactive call.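 How the source made its calls: active = normalised median growth AUC below 0.1 of DMSO control; inactive = AUC 0.1 or higher.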

test system: S. enterica typhimurium WT; assay: growth AUC normalised to DMSO control (median) (fraction of control); higher = less growth inhibition, active = hit call of the paper; settings: 20 µM
How it was run: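 After two overnight anaerobic passages, strains were inoculated at OD578 0.01 into mGAM in 96-well plates containing approved-drug library compounds at 20 μM and 1% DMSO. Growth was followed by reading OD578 hourly for 24 h within an anaerobic incubator. Area under the curve, taken by the trapezoidal rule up to the start of stationary phase, was normalised to same-plate vehicle wells, and the median of three biological replicates is listed.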
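Further: active when median AUC fell below 0.1.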

Row | SMILES | growth AUC normalised to DMSO control
1 | CC(C)Cc1ccc(CC(=O)O)cc1 [Ibufenac] | 1.01
2 | C[C@H]1[C@@H](O)O[C@@H]2O[C@@]3(C)CC[C@H]4[C@H](C)CC[C@@H]1[C@@]24OO3 [Artenimol] | 1
3 | Cc1cc(C#N)cc(C)c1Oc1nc(Nc2ccc(C#N)cc2)nc(N)c1Br [Etravirine] | 1.01
4 | CC(C)[C@H]1CC[C@H](C(=O)N[C@H](Cc2ccccc2)C(=O)O)CC1 [Nateglinide] | 0.994
5 | CCC(=O)c1c(O)cc(O)cc1O [Flopropione] | 0.999
6 | C[C@H](O)[C@H](O)[C@H]1CNc2[nH]c(N)nc(=O)c2N1 [Sapropterin dihydrochloride] | 1.01
7 | CC(=O)Nc1ccc(C(=O)O)cc1 [Acedoben] | 1
8 | CN1c2cc(O)c(N=NC(N)=O)cc2CC1S(=O)(=O)O (stereo not given) [Carbazochrome sodium sulfonate] | 1
9 | O=C(O)c1cc(=O)c2ccccc2o1 [Chromocarb] | 0.998
10 | CCN1CCN(c2cc3c(cc2F)c(=O)c(C(=O)O)cn3C2CC2)CC1 [Enrofloxacin] | 0.00541 (active)
